Source: the supplement of paper PMC9262897, “Low-cost anti-mycobacterial drug discovery using engineered E. coli” (Nature Communications, 2022)
Where a name gives a salt, the structure may show the parent alone. ± gives the standard deviation of the averaged measurements.

Tested on: E. coli TESEC Mtb Alr
Experiment: growth (OD600 after 10 h); higher = more growth (less inhibition)
Conditions: compound 0.1 mM
Method: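 TESEC Mtb Alr E. coli, or the Alr+ wild-type control, in 384-well plates with Prestwick library compounds at 0.1 mM and 1% DMSO, across arabinose induction levels of 1E3 to 1E7 nM. Growth is read as OD600 after 10 h at 37 °C in triplicate biological replicates.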

[1] = arabinose 1000 nM, raw OD600 reference: median of DMSO wells 0.294, cell-free background 0.041
[2] = arabinose 10000 nM, raw OD600 reference: median of DMSO wells 0.264, cell-free background 0.041
[3] = arabinose 100000 nM, raw OD600 reference: median of DMSO wells 0.201, cell-free background 0.041
[4] = arabinose 1000000 nM, raw OD600 reference: median of DMSO wells 0.193, cell-free background 0.041
[5] = arabinose 10000000 nM, raw OD600 reference: median of DMSO wells 0.146, cell-free background 0.041

SMILES	growth [1]	growth [2]	growth [3]	growth [4]	growth [5]
CCCOc1ccccc1-c1nc2[nH]nnc2c(=O)[nH]1 [Zaprinast]	0.229 ± 0.0072	0.257 ± 0.0057	0.162 ± 0.016	0.173 ± 0.0024	0.138 ± 0.0042
O=C(CCCN1CCC(O)(c2ccc(Br)cc2)CC1)c1ccc(F)cc1 [Bromperidol]	0.287 ± 0.0074	0.265 ± 0.0061	0.218 ± 0.028	0.179 ± 0.0028	0.148 ± 0.0045
Cc1cc(-c2ccccc2)nnc1NCCN1CCOCC1 [Minaprine dihydrochloride]	0.288 ± 0.011	0.25 ± 0.0072	0.182 ± 0.012	0.155 ± 0.004	0.156 ± 0.0078
COC(=O)N/N=C/c1c[n+]([O-])c2ccccc2[n+]1[O-] [Carbadox]	0.23 ± 0.011	0.1488 ± 0.00015	0.116 ± 0.003	0.117 ± 0.0034	0.142 ± 0.0022
Nc1cc(-c2ccncc2)c[nH]c1=O [Amrinone]	0.308 ± 0.015	0.277 ± 0.017	0.193 ± 0.012	0.188 ± 0.0077	0.162 ± 0.008
O=C1O[C@H]([C@@H](O)CO)C(O)=C1O [Ascorbic acid]	0.303 ± 0.0086	0.249 ± 0.007	0.22 ± 0.043	0.186 ± 0.0041	0.157 ± 0.0037
C[C@]12CC[C@@H]3c4ccc(O)cc4CC[C@H]3[C@@H]1C[C@@H](O)[C@@H]2O [Estriol]	0.218 ± 0.018	0.277 ± 0.015	0.148 ± 0.0042	0.135 ± 0.0069	0.143 ± 0.0047
CCN(CC)CCNC(C(=O)OCCC(C)C)c1ccccc1 (stereo not given) [Camylofine chlorhydrate]	0.254 ± 0.0087	0.261 ± 0.0027	0.208 ± 0.017	0.156 ± 0.0056	0.148 ± 0.0031
